D1 potentiator: Potentiators of Human D1 Dopamine Receptor: qHTS; HEK293 TREx D1 cells, calcium flux, dopamine EC20 potentiation; potentiation, % at 10 µM; 360,000 compounds, 0.036% hits; AID 504651, 2011; in the data active means potentiation above about 30%
Target sequence (P21728 whole entry, looked up): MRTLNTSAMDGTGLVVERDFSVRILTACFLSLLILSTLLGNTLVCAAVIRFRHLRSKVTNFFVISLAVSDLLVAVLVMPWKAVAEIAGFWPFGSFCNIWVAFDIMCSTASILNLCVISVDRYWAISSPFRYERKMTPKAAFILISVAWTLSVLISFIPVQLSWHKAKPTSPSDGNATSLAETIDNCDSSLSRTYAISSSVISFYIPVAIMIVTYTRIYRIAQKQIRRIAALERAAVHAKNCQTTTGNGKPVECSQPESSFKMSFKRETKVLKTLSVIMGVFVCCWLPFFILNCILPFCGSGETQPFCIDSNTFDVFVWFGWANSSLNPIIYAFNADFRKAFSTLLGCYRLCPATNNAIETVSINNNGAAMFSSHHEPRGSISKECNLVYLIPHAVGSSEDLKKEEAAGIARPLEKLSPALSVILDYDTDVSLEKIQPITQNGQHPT
DRD3 agonist: qHTS of D3 Dopamine Receptor Agonist: qHTS; D(3) dopamine receptor (Homo sapiens), P35462; D3R DiscoveRx beta-arrestin cells, luminescence, 90 min; max activation, %; 410,000 compounds, 0.58% hits; AID 652048, 2013; in the data active means max activation above about 30%
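Agonist-mode cell screen: cells plated at 1500/well and incubated overnight at 37 °C, then exposed to library compounds for 90 min at 37 °C. Detection reagent was added for 30–60 min at room temperature, and luminescence was read.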
DRD3 antagonist: qHTS of D3 Dopamine Receptor Antagonist: qHTS | D(3) dopamine receptor (Homo sapiens), P35462 | D3R cells, DiscoveRx beta-arrestin luminescence, antagonist mode; active compounds read low | max response, negative = inhibition, % | 360,000 compounds, 2.5% hits; in the data active means max response below about -50%; inconclusive means no clear call, values can overlap the other calls
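Cells plated overnight at 1500 cells/well, then exposed to library compounds with dopamine controls for 90 minutes at 37 degrees C. DiscoveRx reagent added for 30–60 minutes at room temperature; luminescence read, quantitative HTS format.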
D1 antag: Antagonist of Human D 1 Dopamine Receptor: qHTS; D(1A) dopamine receptor (Homo sapiens), P21728; HEK293 TREx D1 cells, calcium flux, dopamine EC80; active compounds read low; activity change, negative = inhibition, % at 10 µM; 360,000 compounds, 3.2% hits; AID 504652, 2011; in the data active means activity change below about -30%
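Using tetracycline-induced force-coupled D1 Hek293 cells and a calcium dye, signals were followed for 180 s after compound, then for 180 s after EC80 dopamine, to detect inhibitors.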
D1 ag: Allosteric Agonists of the Human D1 Dopamine Receptor: qHTS | D(1A) dopamine receptor (Homo sapiens), P21728 | HEK293 T-REx D1 cells, calcium flux, agonist mode | activation, % at 2 µM | 360,000 compounds, 1% hits | AID 504660, 2011; in the data active means activation above about 30%
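Agonism was scored from calcium flux recorded over 180 s (1 read/s) after pintool compound addition, following a 10-cycle baseline. Cells were inducible force-coupled HEK293 TREx D1, plated overnight at 30 C and loaded with no-wash calcium dye.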
ERG-DNA inh: qHTS for Small Molecule Inhibitors of the ERG Ets/DNA interaction | Transcriptional regulator ERG (Homo sapiens), P11308 | fluorescence polarization, His-ERG Ets domain / labelled DNA | Potency, µM (series often up to 76.9 µM), hits mostly inhibitors | 370,000 compounds, 0.028% hits; active means well fitted inhibition curve with a large enough effect in the polarisation, with a control signal flat; inconclusive means small, poorly fitted or top-dose-only effect, or effect the other way, or a change in a side signal; inactive means no such curve, though single readings can be large or run the other way; the % refers to the polarisation;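 further: polarization taken with two DNA probes labelled with fluorescein and Texas red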
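His-tagged ERG Ets domain (1 uM in the protein solution; 300mM KCl, 50mM Tris-HCl, 1mM EDTA, 1mM DTT, pH 7.5) received compound, then a probe mix of 5 nM fluorescein-DNA and 100nM Texas-615-DNA. Fluorescence polarization was read for both dyes.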
Large screens that a line does not name were inactive. Sampled rows, rich in hits. Any-hit rate of the full collection: about 6.1%.

O=C(/C=C/c1cccc([N+](=O)[O-])c1)Nc1ccc(NC(=O)c2cccs2)cc1	DRD3 antagonist inconclusive, D1 antag -78.0
CCCN1C(=O)/C(=C/c2c(N3CCNC(=O)C3CC(=O)OCC)nc3c(C)cccn3c2=O)SC1=S (stereo unspecified)	D1 ag 216
CC(C)c1nnc(NC(=O)c2cccs2)s1	D1 antag -52.6
COc1cccc2sc(N(C)c3ccccc3)nc12	none
Cc1cc(/C=N/Nc2nc(N)ncc2[N+](=O)[O-])c(C)n1-c1ccccc1F	none (no result: DRD3 agonist, DRD3 antagonist, ERG-DNA inh)
c1ccc(COc2ncnc3c2ncn3CCCNCC(c2ccccc2)c2ccccc2)cc1	DRD3 antagonist -85.8 (no result: D1 potentiator, D1 antag, D1 ag, ERG-DNA inh)
Cc1ncc(CO)c(/C=N/NC(=S)Nc2ccc(F)cc2)c1O	none
CCn1c(CNC(=O)C23CC4CC(CC(C4)C2)C3)nnc1SCC(=O)Nc1ccccc1	none (no result: DRD3 antagonist)
Cc1ccc(C)c(CN2C(=O)C(=O)c3ccccc32)c1	D1 antag -31.4 (no result: DRD3 antagonist)
Cc1ccccc1CC(=O)OCC(=O)Nc1ccc(C)c(S(=O)(=O)N2CCCCC2)c1	D1 antag -35, D1 ag 79 (no result: D1 potentiator)
COc1ccc(OCCn2c(C)nc3ccccc32)cc1	none (no result: D1 potentiator, D1 antag, D1 ag, ERG-DNA inh)
CCN(C(=O)COC(=O)/C(=C/c1ccccc1)n1nnnc1C)C1CCCCC1	none
O=C(CCC1CCCN(c2ncccn2)C1)NCc1ccccc1F (stereo unspecified)	none
Cc1ccccc1C1CCCN(C(=O)c2cc(COc3c(F)cccc3F)on2)C1 (stereo unspecified)	D1 antag -33
COc1ccc(CCNC(=O)c2cc3cc(Cl)ccc3nc2N)cc1OC	DRD3 agonist 51 (no result: D1 potentiator, D1 antag, D1 ag, ERG-DNA inh)
COc1cccc(OCc2nnc(-c3cccs3)o2)c1	D1 antag -32 (no result: DRD3 agonist, DRD3 antagonist, ERG-DNA inh)
CCN(CCCNC(=O)CN1C(=O)COc2ccc(S(=O)(=O)N3CCC(C)CC3)cc21)Cc1ccccc1	DRD3 antagonist -74
Cc1cccc(Cn2nnc(C(=O)Nc3cc(C)ccc3C)c2N)c1	none (no result: DRD3 antagonist)
CCOc1c2ccc(C(=O)NCCCCc3ccccc3)cc2nn1C	none
COc1ccccc1N1CCN(CC(=O)N2CCCC2)CC1	none
COc1ccccc1C(=O)NNC(=S)NC(=O)c1ccco1	D1 ag 50.4
Cc1ccc(C)c(NC(=S)NNC(=O)c2csc3c2CCC(C)C3)c1 (stereo unspecified)	DRD3 antagonist -60
CCC(c1nnnn1-c1ccc2c(c1)OCCO2)N1CCN(c2ccccc2)CC1 (stereo unspecified)	none (no result: D1 potentiator, D1 antag, D1 ag, ERG-DNA inh)
C=CCOn1c(=O)c(-c2cccs2)[n+]([O-])c2ccccc21	none
Nc1nonc1-c1noc(-c2ccccc2)n1	DRD3 antagonist -63
CN(C)c1ccc(S(=O)(=O)N2CCCCC2)cc1NC(=O)CN1C(=O)NC(C)(c2ccccc2)C1=O (stereo unspecified)	none
COc1cc(C(=O)N2CC(C)OC(C)C2)c([N+](=O)[O-])cc1OC (stereo unspecified)	D1 antag -51.4
COc1cc(/C=C2/CCCC(C(=O)C(F)(F)F)=C2O)ccc1O	none
O=C(O)c1cccc(NC(=O)C2CC(=O)N(Cc3ccccc3)C2)c1 (stereo unspecified)	DRD3 antagonist -51
CCOC(=O)c1c(NC(=O)c2nc(S(C)(=O)=O)ncc2Cl)sc(C(C)=O)c1C	D1 antag -31 (no result: DRD3 antagonist)
Cc1ccc(N2C(=O)/C(=C\c3ccc(C(C)C)cc3)N=C2SC2CCOC2=O)cc1 (stereo unspecified)	DRD3 antagonist inconclusive, D1 antag -38.3
COc1cccc(-n2cc(C(=O)NCc3ccc(C)cc3)c3ccccc3c2=O)c1	none (no result: DRD3 antagonist)
CCCNC(=O)C(Cc1cccc(C#N)c1)NC(=O)c1ccc(C#N)cc1 (stereo unspecified)	DRD3 agonist 90
Fc1ccccc1/C=C1\CCCC2=C1Nc1nnnn1C2c1ccccc1F (stereo unspecified)	none
Cc1ccc(Nc2c(-c3ccc(C)cc3)nc3c(C)cccn23)cc1	none (no result: DRD3 antagonist)
N#Cc1cc(C(=O)c2cc(F)ccc2O)cn(-c2nccs2)c1=O	D1 ag 306
Cc1ccc(NC(=O)C2=CC(c3ccc(C)cc3)=NS(=O)(=O)N2C)cc1	none
O=S(=O)(c1ccc(F)cc1)N1CCN(S(=O)(=O)c2cccs2)CC1	none
CCC(=O)Nc1cccc(NC(=S)NC(=O)c2ccc(C)cc2)c1	none
CC(=O)N1CCc2c(sc(NC(=O)c3ccc([N+](=O)[O-])o3)c2C(N)=O)C1	DRD3 antagonist -91 (no result: D1 potentiator, D1 antag, D1 ag, ERG-DNA inh)
Cc1ccc(C(C)C)c(OCC(O)CN(C)Cc2ccccc2)c1 (stereo unspecified)	none
O=C(CCCc1nc2ccccc2s1)N1CCN(c2ccccc2)CC1	D1 antag -42.7
C=C(C)Cn1c(SCC(=O)c2ccccc2)nc2sc3c(c2c1=O)CCCC3	none (no result: DRD3 antagonist)
Cc1c(C(=O)OCc2nnc(-c3ccccc3)o2)oc2ccccc12	none (no result: D1 potentiator, D1 antag, D1 ag)
NCCSc1c(-c2ccc(Cl)cc2)[nH]c2ccccc12	none
CCOc1ccccc1-c1c2cc(O)c(=O)cc-2oc2cc(O)c(O)cc12	DRD3 antagonist -58, D1 ag 53, ERG-DNA inh inconclusive
COc1ccc(NC(=O)C(c2ccc(Cl)cc2)C(C)C)cn1 (stereo unspecified)	D1 ag 38.5
COc1ccc(CCn2c(-c3ccccc3)nc3c(c(=O)c4ccccc4n3C)c2=O)cc1	none (no result: DRD3 agonist, DRD3 antagonist, ERG-DNA inh)
Cc1ccccc1C(=O)Nc1nnc(S(=O)(=O)N(C)Cc2ccc(Cl)cc2)s1	D1 antag -31 (no result: DRD3 antagonist)
O=C(CSc1nnc2ccccn12)NNC(=O)c1ccc(Cl)cc1	none
O=[N+]([O-])c1ccc(N2CCN(C(=S)Nc3ccc(F)cc3)CC2)cc1	D1 antag -34
CC(C)(C)n1nnnc1C(C1CC1)N1CCN(C/C=C/c2ccccc2)CC1 (stereo unspecified)	DRD3 antagonist inconclusive (no result: D1 potentiator, D1 antag, D1 ag, ERG-DNA inh)
CCOC(=O)c1noc2nc(C)n(CC(=O)Nc3ccccc3F)c(=O)c12	none (no result: DRD3 antagonist)
Cc1ccccc1NC(=O)CN1C(=O)COc2ccc(S(=O)(=O)N3CCCC3)cc21	none
COc1ccc(CCNC(=O)c2cc(-c3ccc(C)cc3O)n[nH]2)cc1OC	none
O=C(/C=C/c1ccc(NC(=O)c2ccccc2-c2ccccc2C(=O)O)cc1)c1ccccc1	none
O=C1NC[C@@H](CCCCN2C[C@H](Cc3ccccc3)N(CCC3CCCCC3)C(=O)C2=O)N(Cc2ccccc2)C1=O	none (no result: D1 potentiator, D1 antag, D1 ag, ERG-DNA inh)
CCOC(=O)CCCn1c(C)nc(=O)c(-c2ccccc2)c1C	DRD3 antagonist inconclusive, D1 antag -33.6
CC1(Br)C(Sc2ccccc2[N+](=O)[O-])=Nc2ccccc21 (stereo unspecified)	DRD3 antagonist -51 (no result: D1 potentiator, D1 antag, D1 ag, ERG-DNA inh)
CCOC(=O)CC1(NC(=O)c2cc(COc3ccc(F)c(F)c3)on2)CCCCC1	D1 ag 31.2
COc1cccc(NC(=O)Nc2cc(C(=O)O)ccc2C)c1	D1 antag -43
Cn1cc(-c2ccccc2C(=O)O)c(=O)c2ccccc21	ERG-DNA inh inconclusive
Cc1coc(C)c1C(=O)CC1(O)C(=O)Nc2cc(Cl)cc(Cl)c21 (stereo unspecified)	none

From PubChem
